# Experimental data as given in PubChem BioAssay (NCATS).
# “And” between values parts separate entries of the source, which are not always exact repeats. Equal entries are not always repeated. Inconclusive results are not listed. The source made the active and inactive calls. The call rests on the fitted dose curve; in most records, active means well fitted cell-killing curve with a large enough effect in the repeat runs; inconclusive means weak or mixed curves; inactive means flat fitted curve, though single readings scatter.
# Assay: qHTS assay for small molecule agonists of the antioxidant response element (ARE) signaling pathway measured by Nrf2-dependant transcriptional activity - cell viability counter screen (AID 720653)
# Conditions: ARE-bla HepG2 viability, CellTiter-Glo ATP luminescence, 16 h; max response: stronger effect = lower value
# How it was run: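 ARE-bla HepG2 cells (2,000/well) rested 5 hrs at 37C/5% CO2, then exposed to compounds in DMSO for 16 hrs. Viability was read in the same wells as intracellular ATP by luminescence, 30 min at room temperature after reagent addition.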
# On the % scale 0 is the no-effect control and ±100 the full control effect.
row,Compound,max response
1,COC(=O)C1=C(C)NC(C)=C(C(=O)OC)C1c1ccccc1[N+](=O)[O-],-20.5% (inactive)
2,C[C@]12C[C@H](O)[C@H]3[C@@H](CCC4=CC(=O)CC[C@@]43C)[C@@H]1CC[C@@H]2C(=O)CO,-15.9% (inactive) and -13% (inactive)
3,NCCNCCNCCNCCN,-13.9% (inactive) and 10.9% (inactive)
4,COc1ccccc1O,0.99% (inactive) and -1.64% (inactive) and 4.12% (inactive)
5,C[C@]12CC[C@@H]3c4ccc(O)cc4CC[C@H]3[C@@H]1CCC2=O,-0.718% (inactive)
6,NCCNCCNCCN,-12.2% (inactive)
7,O=C1O[C@H]([C@@H](O)CO)C(O)=C1O,26.8% (inactive) and 1.51% (inactive)
8,NC(=O)c1ncn([C@@H]2O[C@H](CO)[C@@H](O)[C@H]2O)n1,-11.8% (inactive)
9,Cc1cc2nc3c(=O)[nH]c(=O)nc-3n(C[C@H](O)[C@H](O)[C@H](O)CO)c2cc1C,0.335% (inactive)
10,O=S(=O)(O)NC1CCCCC1,2.33% (inactive)
11,CC1(C)[C@@H]2CC[C@@]1(C)C(=O)C2,-10.3% (inactive)
12,[Cl][In]([Cl])[Cl],5.32% (inactive)
13,CN(C)CCOC(C)(c1ccccc1)c1ccccn1 (configuration not stated),-11.9% (inactive)
14,CC12CCC(CC1)C(C)(C)O2,3.37% (inactive)
15,CCCCC(CC)COC(=O)c1ccccc1O (configuration not stated),-10.2% (inactive)
16,Oc1cccc(O)c1,0.509% (inactive)
17,Nc1ccc(S(=O)(=O)Nc2nccs2)cc1,-8.72% (inactive)
